Bioassay records from PubChem.
Compounds with a hit are over-represented: about 19% of the library has one in this group of screens.
DT40 TDP1 CPT: qHTS for Inhibitors of human tyrosyl-DNA phosphodiesterase 1 (TDP1): qHTS in cells in presence of CPT; chicken DT40 Tdp1-/-;hTDP1 cells + 20 nM CPT, ATP luminescence, 48 h; Potency, µM (doses to about 46.2 µM), for the others: at the highest dose activity change, negative = growth inhibition, most hits filed as inhibitors; hit rate 12% among 420,000; note: nearly all actives have a fitted effect of over 55% in size
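Cell growth measured by CellTiter-Glo luminescence after a minimum 48 h, 37 C compound exposure with 20 nM CPT in Tdp1-knockout DT40 cells stably expressing hTDP1, seeded 400/well; qHTS titration format.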
TDP1 cell noCPT: qHTS for Inhibitors of human tyrosyl-DNA phosphodiesterase 1 (TDP1): qHTS in cells in absence of CPT | DT40 Tdp1-/- hTDP1 cells, no CPT, ATP luminescence, 48 h | Potency, µM (series often up to 46.2 µM), for the others: top-dose activity change, negative = growth inhibition, most hits filed as inhibitors | hit rate 15% among 420,000 | AID 686978, 2013; note: nearly all actives have a fitted effect of over 55% in size
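Readout: luminescence from CellTiter-Glo after 30 min in the dark at RT. Cells: DT40 Tdp1-/- with stable hTDP1, 400/well. Exposure: compounds alone, ≥48 hr, 37 °C.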
KB-V1 cytotox: qHTS assay for MDR1-selective chemotherapeutics: Primary screen using the drug-selected MDR subline cells KB-V1. KB-V1 MDR cells viability, CellTiter-Glo, 72 h. Potency, µM (highest dose often 46.1 µM), usual class: cytotoxic. hit rate 3.4% among 400,000. AID 1347076, 2019; note: nearly all actives have a fitted effect of over 60% in size
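Compound-treated KB-V1 multidrug-resistant cells, 72 h, 37 degrees C; viability by CellTiter-Glo. Fitted qHTS curves give the values.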
HT1080-NT tox: qHTS for induction of synthetic lethality in tumor cells producing 2HG: qHTS for the HT-1080-NT fibrosarcoma cell line. Potency, µM (series often up to 46.1 µM), inactives show at the top dose activity, negative = less viability, most hits filed as cytotoxic. hit rate 1.6% among 360,000. HT-1080-NT fibrosarcoma viability, CellTiter-Glo ATP luminescence, 48 h;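 note: NT is the 2HG producing partner of a matched IDH1 knockdown line; 0% = DMSO-treated cells and -100% = media-only wells without cells; nearly all actives have a fitted effect of over 55% in size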
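Fibrosarcoma NT cells, 750 per well in 5% FBS RPMI, were exposed to compound for 48 hours. Viability: CellTiter-Glo luminescence.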
HT1080 IDH1KD tx: qHTS for induction of synthetic lethality in tumor cells producing 2HG: qHTS for the HT-1080-IDH1KD cell line; HT-1080 IDH1 knockdown viability, ATP luminescence, 48 h; Potency, µM (top dose mostly 46.1 µM), without a hit: at the highest dose activity, negative = toxicity, usual class: cytotoxic; hit rate 2% among 360,000; AID 686971, 2013;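 note: 0% = DMSO wells and -100% = cell-free medium wells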
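Knockdown cells (IDH1KD HT-1080) received compounds 2 h after plating at 750 cells/well and were kept 48 h at 37 °C in 5% FBS RPMI. A CellTiter-Glo luminescence read gave % activity for curve fitting.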
KB-3-1 cytotox: qHTS assay for MDR1-selective chemotherapeutics: Primary screen using the parental adenocarcinoma cell KB-3-1; KB-3-1 viability, CellTiter-Glo ATP luminescence, 72 h; Potency, µM (highest dose often 46.1 µM), usual class: cytotoxic; hit rate 1.4% among 400,000; note: nearly all actives have a fitted effect of over 60% in size
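Multi-concentration cytotoxicity screen in KB-3-1 cells grown in DMEM lacking phenol red with 10% FBS. After 72 h at 37 °C with compound, ATP-dependent luminescence was recorded.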
The depositor's hits bear a star; i = inactive; ? = inconclusive; . = not tested or not shown. Calls come from the whole dose curve; as a rule, active = well fitted curve in the direction sought with a large enough effect; inconclusive = small, poorly fitted or top-dose-only effect, or another doubt; inactive = no such curve, though single readings can be large; an effect the other way counts as inactive or inconclusive. Unless noted, % is set by controls: 0 for no effect and ±100 for the full control effect; potency is the fitted concentration of half-maximal effect.

SMILES | DT40 TDP1 CPT | TDP1 cell noCPT | KB-V1 cytotox | HT1080-NT tox | HT1080 IDH1KD tx | KB-3-1 cytotox
COc1ccccc1CN(C)C(=O)CSc1nnc(C2CC2)n1C1CC1 | ? | 16.4µM* | i | 17.5% | 5.0% | i
Cc1cc(NC(=O)CSc2nc3ccccc3c(=O)n2Cc2ccccc2)no1 | -2.6% | -25.7% | i | -15.8% | -5.6% | i
CCn1ccnc1CN1CCc2c([nH]c3ccccc23)C1C1CCCCC1 (configuration not stated) | ? | 25.9µM* | i | 7.1% | 2.4% | i
COc1ccc(C2COc3c(ccc(O)c3OC)C2)c(OC)c1O (configuration not stated) | ? | -28.7% | . | . | . | .
CCOc1ccccc1CNC(=O)c1cc(-c2ccc(C)c(C)c2)nc2ccccc12 | 20.6µM* | ? | i | . | . | i
C[C@H](O)[C@@H]1C(=O)N2CCc3c([nH]c4ccccc34)[C@@H]2C[C@@H]1N(C)Cc1ccc(Cl)cc1 | ? | 29.1µM* | i | 0.2% | -0.3% | i
COc1ccc(S(=O)(=O)NCc2ccco2)cc1N(C)S(=O)(=O)c1ccccc1 | -3.6% | ? | ? | 4.1% | 4.6% | i
O=C(Nc1ccc(Cl)cc1)Nc1ccccc1CC[N+](=O)[O-] | 13µM* | ? | i | -13.4% | -9.0% | i
COC(=O)c1scc(-c2ccc(C)cc2)c1S(=O)(=O)Nc1cccc(C(F)(F)F)c1 | ? | -21.8% | i | . | . | i
Cc1ccccc1OCC(O)Cn1c(Br)nc2c1c(=O)n(C)c(=O)n2C (configuration not stated) | ? | ? | i | -12.5% | -4.6% | i
O=C(Nc1ccc(Cl)cc1)c1csc([C@@H]2C[C@H](O)[C@@H](CO)O2)n1 | ? | -22.5% | i | 24.2% | 21.0% | i
Cc1ccc(NNC(=O)c2ccno2)c(C)c1 | 2.6% | 18.4µM* | i | 5.8µM* | 7.31µM* | i
Fc1ccc(-c2cc(-c3ccc(F)cc3)c3c(n2)-c2cc(F)ccc2OC3)cc1 | ? | -20.5% | i | . | . | i
O=C(Nc1cccc(Cl)c1)Nc1ccc2c(c1)OCO2 | ? | 16.4µM* | ? | ? | ? | ?
O=S(=O)(c1ccc(F)cc1)N1CCN(c2ccc(-c3ccccc3)nn2)CC1 | 9.7% | -3.4% | i | 10.4% | 0.2% | i
Cc1ccccc1CS(=O)(=O)Cc1ccc(C(=O)NCCc2ccc(Cl)cc2)o1 | 20.6µM* | ? | i | . | . | i
CCN(c1cccc(C)c1)S(=O)(=O)c1cc(Br)cc2c1N(C(C)=O)C(C)C2 (configuration not stated) | 23.1µM* | 20.6µM* | i | . | . | i
CCn1c(=N)n(CC(O)COc2cccc(C)c2)c2ccccc21 (configuration not stated) | 14.6µM* | 9.2µM* | ? | ? | ? | ?
CC1(C)CC(=O)C(N=Nc2cccc(S(=O)(=O)N3CCOCC3)c2)=C(O)C1 | 2.9% | 4.6% | i | -0.9% | -7.0% | i
O=c1[nH]cc(C=NNc2ccccc2)c(=O)[nH]1 | -1.2% | -7.6% | i | ? | ? | i
O=C(C1CCC1)N1CCc2cc(S(=O)(=O)NC3CCCC3)ccc21 | ? | ? | i | -3.7% | -3.1% | i
O=C1c2ccc(O)c(O)c2C(=O)c2c(O)ccc(O)c21 | 10.3µM* | ? | . | . | . | .
O=C1CC(c2cc(F)ccc2F)c2cc3c(cc2N1)CCC3 (configuration not stated) | 2.59µM* | 3.66µM* | i | 2.59µM* | 2.59µM* | 4.61µM*
CCN(CC)c1ccc(NS(=O)(=O)c2cc(-c3onc(C)c3C)ccc2OC)c(C)c1 | 23.1µM* | ? | . | . | . | .
COc1ccccc1CNC(=O)CCCn1c(=O)c2ccccc2n(Cc2ccccc2C#N)c1=O | 25.9µM* | 4.61µM* | i | . | . | i
SMILES | DT40 TDP1 CPT | TDP1 cell noCPT | KB-V1 cytotox | HT1080-NT tox | HT1080 IDH1KD tx | KB-3-1 cytotox
COc1ccc(NS(=O)(=O)c2cc(Br)cc3c2N(C(C)=O)CC3)cc1 | 8.2µM* | 11.6µM* | 9.2µM* | 18.4µM* | 11.6µM* | 4.11µM*
C[C@@H]1CN([C@H](C)CO)C(=O)CCCn2nncc2CO[C@@H]1CN(C)S(=O)(=O)c1ccc(F)cc1 | 11.9% | ? | i | 6.8% | 10.6% | i
Cn1c(=O)c2c(ncn2CC(=O)N2CCN(c3ccccc3F)CC2)n(C)c1=O | -6.7% | 2.2% | i | 16.0% | 4.8% | i
O=C(CC1C[C@H](C(=O)N2CCOCC2)[C@@]2(CCC3CCCC3)c3[nH]c4ccccc4c3CCN2C1=O)NCCc1ccccn1 (some centres not stated) | 20.6µM* | ? | i | -3.7% | -2.5% | i
CCOC(=O)c1ccc(-c2c(C)cc3oc(=O)cc(-c4ccccc4)c3c2C)cc1 | ? | ? | i | 4.8% | 5.7% | ?
CCOc1cccc(C2Oc3nc(SC)nnc3-c3ccccc3N2C(C)=O)c1OC (configuration not stated) | -27.2% | -25.7% | i | . | . | i
CCOC(=O)c1c(C)c(C(=O)NCc2ccc3c(c2)OCO3)c(C)n1C | -9.6% | -19.0% | 18.4µM* | -1.9% | -2.6% | i
CCN1CCCc2cc(CN(CCN3CCOCC3)C(=S)Nc3cccc(Cl)c3)ccc21 | 16.4µM* | 13µM* | i | -7.3% | -20.8% | i
CN(CCCN1CCOCC1)C(=O)c1ccc2nc(Cc3cccc(Cl)c3)oc2c1 | ? | ? | i | -0.1% | 0.0% | i
COc1cc(OC)c(C(=O)c2ccccc2[N+](=O)[O-])c(OC)c1 | 24.4% | -20.5% | i | 4.1% | 10.3% | i
Oc1ccccc1Nc1nc(NCc2ccccc2)c2ccccc2n1 | 11.6µM* | 11.6µM* | 20.6µM* | ? | ? | 23.1µM*
CCCCN1CC[C@H]2C=CC[C@@H](C(=O)NCc3cccnc3)[C@H]2C1=O | 2.0% | 5.0% | i | . | . | i
COc1cccc(-c2cc(C(=O)N/N=C/c3cccc(OC)c3OC)c3ccccc3n2)c1 | 20.6µM* | 4.61µM* | i | 3.7% | -8.5% | i
CCOc1ccc(/C(O)=C2/C(=O)C(=O)N(CCCN3CCOCC3)C2c2ccc(F)cc2)cc1C (configuration not stated) | -3.9% | 17.5% | i | -3.1% | 13.8% | i
